VDR inhibitor: inhibitors of human vitamin D receptor | P11473 | VDR-SRC2-3 peptide fluorescence polarization, 2 h | Potency, µM, without a hit: max response, negative = inhibition, hits mostly inhibitors | 400,000 tested, 0.93% active
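Fluorescence polarization assay measuring small-molecule disruption of VDR binding to the coregulator peptide SRC2-3. Compounds were pin-transferred (23 nl) into the reagent mix and incubated 2 h at room temperature before reading.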
TrxR1 substrate: is turned over as a substrate by rat TrxR1; O89049; purified TrxR1 substrate turnover, NADPH consumption readout; Potency, µM (doses to about 114 µM), without a hit: at the top dose activity change, negative = substrate turnover; 390,000 tested, 0.01% active; note: nearly all actives have a fitted effect of over 50% in size
Target sequence (O89049 whole entry, looked up): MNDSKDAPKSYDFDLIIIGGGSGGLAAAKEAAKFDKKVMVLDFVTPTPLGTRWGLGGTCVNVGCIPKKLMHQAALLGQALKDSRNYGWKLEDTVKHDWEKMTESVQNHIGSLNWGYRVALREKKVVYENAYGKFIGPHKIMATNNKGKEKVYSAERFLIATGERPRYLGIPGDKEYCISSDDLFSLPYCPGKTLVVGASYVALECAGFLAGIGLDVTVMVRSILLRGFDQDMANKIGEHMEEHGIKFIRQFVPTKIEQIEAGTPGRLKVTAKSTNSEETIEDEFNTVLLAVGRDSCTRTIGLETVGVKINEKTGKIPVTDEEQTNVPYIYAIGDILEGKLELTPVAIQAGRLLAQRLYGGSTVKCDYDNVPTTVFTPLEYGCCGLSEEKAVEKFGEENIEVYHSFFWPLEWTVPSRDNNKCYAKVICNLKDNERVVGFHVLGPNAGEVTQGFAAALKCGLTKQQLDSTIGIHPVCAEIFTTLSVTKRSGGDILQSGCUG
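Rat TrxR1, dispensed at 90 nM, was prereduced with 400 uM NADPH (final) for 5 min at ~22 deg C, then incubated with compound 15 min before 400 uM selenite. A first-read NADPH fluorescence drop versus no-compound background flagged substrates.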
GCN5L2 inh: GCN5L2 (KAT2A) acetyltransferase inhibition | Potency, µM (top dose mostly 58.9 µM), without a hit: top-dose activity change, negative = inhibition, usual class: inhibitors | 390,000 tested, 0.21% active | Q92830 | GCN5L2 HAT assay, ThioGlo1 CoA-SH fluorescence
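qHTS, 1536-well. 20nM enzyme, pH 7.5 HEPES/EDTA/Tween-20 buffer; 15 min compound preinc., RT. Start: 75uM H3(1-25), 70uM AcCoA, 50uM ThioGlo1. Read Ex340/Em540 at t=0 (autofluorescence flag) and t=20 min.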
rTrxR1 inhibitor: rat TrxR1 inhibition. 390,000 tested, 1% active. Potency, µM (highest dose often 114 µM), without a hit: at the highest dose activity change, negative = inhibition, actives largely listed as inhibitors. recombinant rTrxR1, NADPH fluorescence consumption, selenite substrate; note: nearly all actives have a fitted effect of over 65% in size
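Rat TrxR1 (90 nM in the dispensed reagent) was pre-reduced with 400 uM NADPH for 5 min at room temperature, then incubated with compound for 15 min. After 400 uM selenite was added, NADPH fluorescence (Ex 340/Em 450 nm) was followed for 8 min.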
Active calls of the source: *; [ ] = another dose, or the depositor's remark. Most compounds without a hit are left out; they make up all but 1.8% or so of the library. Calls come from the whole dose curve; as a rule, active = well fitted curve in the direction sought with a large enough effect; inconclusive = small, poorly fitted or top-dose-only effect, or another doubt; inactive = no such curve, though single readings can be large; an effect the other way counts as inactive or inconclusive. % is set by controls: 0 for no effect and ±100 for the full control effect; potency is the fitted concentration of half-maximal effect.

For Cc1nnc(NC(=O)c2nc(SCc3ccccc3F)ncc2Cl)s1 the results were VDR inhibitor 5.5%, TrxR1 substrate -4.0%, GCN5L2 inh -16.9% and rTrxR1 inhibitor 10.4%.
For CN1CCc2c(sc3c2C(=O)NC(c2ccc(OC(=O)c4ccccc4)cc2)N3)C1 (configuration not stated) the results were VDR inhibitor 44.7µM*, TrxR1 substrate 7.4%, GCN5L2 inh -12.5% and rTrxR1 inhibitor -15.8%.
O=[N+]([O-])c1ccc(/C=C2\C=C(C(O)c3ccc([N+](=O)[O-])cc3)c3ccccc32)cc1 (configuration not stated) was read as TrxR1 substrate -10.3% and rTrxR1 inhibitor -5.6%.
COc1cc(/C=C/c2[nH]c(=O)[nH]c(=O)c2[N+](=O)[O-])cc(OC)c1O was read as VDR inhibitor inconclusive, TrxR1 substrate -10.5%, GCN5L2 inh -12.3% and rTrxR1 inhibitor -16.9%.
NNC(=S)Nc1ccc(Cl)cc1 was read as VDR inhibitor -11.0%, TrxR1 substrate 9.4%[57.1 µM], GCN5L2 inh 1.9% and rTrxR1 inhibitor 5.7%[57.1 µM].
`CCOC(=O)c1c(NC(=O)c2cc(-c3ccccc3OC)on2)sc(C)c1C` gave VDR inhibitor 79.4µM*, TrxR1 substrate -3.4%, GCN5L2 inh -9.9% and rTrxR1 inhibitor -2.5%.
`CCCCCC(=O)N(O)C1CC(=O)N(c2ccccc2)C1=O` (configuration not stated) gave VDR inhibitor 20µM*, TrxR1 substrate -21.2%[57.1 µM], GCN5L2 inh -21.4% and rTrxR1 inhibitor 3.55µM*.
`Cc1nc(SCC(=O)N(C)Cc2ccco2)c2c(C)c(C)sc2n1` gave VDR inhibitor -14.3%, TrxR1 substrate -7.2%, GCN5L2 inh 0.7% and rTrxR1 inhibitor 22.4µM*.
Cc1sc2ccccc2[n+]1CCCC[n+]1c(C)sc2ccccc21 was read as TrxR1 substrate 16.7% and rTrxR1 inhibitor 172.8%.
For CCCCCS(=O)(=O)c1oc(-c2cccs2)nc1S(=O)(=O)c1ccc(C)cc1 the results were VDR inhibitor inconclusive, TrxR1 substrate 7.1%, GCN5L2 inh -16.6% and rTrxR1 inhibitor 1.58µM*.
For O=c1[nH]c(Nc2ccccc2Cl)cc2ccccc12 the results were VDR inhibitor 0.0%, TrxR1 substrate 31.3% and rTrxR1 inhibitor 39.1%.
COc1cccc(-c2nccc(N(C)Cc3ccco3)n2)c1 was read as VDR inhibitor 35.5µM* and GCN5L2 inh -19.6%.
For COC1(OC)C=CC(=O)C=C1NC(=O)c1ccccc1OC(C)=O the results were VDR inhibitor -7.5%, TrxR1 substrate -4.5%[57.1 µM] and rTrxR1 inhibitor 12.6µM*.
Screening CNCc1ccccc1Sc1cc(O)ccc1O returned VDR inhibitor 35.5µM*, TrxR1 substrate 15.5%, GCN5L2 inh -13.0% and rTrxR1 inhibitor inconclusive.
For c1cc(SSc2ccncc2)ccn1 the results were VDR inhibitor 31.6µM*, TrxR1 substrate -3.9%, GCN5L2 inh inconclusive and rTrxR1 inhibitor -3.3%[57.1 µM].
`CCOc1ccccc1NC(=O)C1CCCN1S(=O)(=O)c1ccc2nc(-c3ccccc3)[nH]c2c1` (configuration not stated) gave VDR inhibitor -0.2%, TrxR1 substrate -1.4%, GCN5L2 inh -14.8% and rTrxR1 inhibitor 16.9%.
For Cc1ccc(CS(=O)(=O)c2ncc(Cl)c(C(=O)Nc3ccc(OC(F)F)cc3)n2)cc1 the results were VDR inhibitor inconclusive, TrxR1 substrate 0.1%, GCN5L2 inh -5.8% and rTrxR1 inhibitor 28.2µM*.
Screening Cc1ccc(C)c(N2CCN(C(=O)c3ccc4nc(-c5ccco5)c(-c5ccco5)nc4c3)CC2)c1 returned VDR inhibitor -19.3%, TrxR1 substrate 14.3%, GCN5L2 inh -11.9% and rTrxR1 inhibitor inconclusive.
`COC(=O)COc1ccc(-c2nccc(-c3ccc(Br)cc3)n2)cc1` gave VDR inhibitor 28.2µM*, TrxR1 substrate -4.6%, GCN5L2 inh 1.1% and rTrxR1 inhibitor 16.7%.
Screening O=C(/C=C/c1ccccc1)COC(=O)c1ccccc1 returned VDR inhibitor 10µM*, TrxR1 substrate -1.1% and rTrxR1 inhibitor inconclusive.
Screening COc1cc(OC)c2c(c1)OC(=O)CC2c1ccccc1OC (configuration not stated) returned VDR inhibitor 0.1% and GCN5L2 inh 7.7%[88.6 µM].
`CC(=O)c1ccc(OCC(O)COc2ccc(C(C)=O)cc2)cc1` gave VDR inhibitor 7.5%, TrxR1 substrate 4.0%, GCN5L2 inh -8.7% and rTrxR1 inhibitor 17.0%.
For CCN(C(=O)CSc1nc(C)nc2sc(C)c(C)c12)c1ccc(F)cc1 the results were VDR inhibitor -9.4%, TrxR1 substrate -10.4%, GCN5L2 inh 0.6% and rTrxR1 inhibitor 0.7%.
`CC(C)C(=O)Nc1ccc(/C=C2\C=Cc3ccccc32)cc1` gave TrxR1 substrate 5.2%[0.0914 µM] and rTrxR1 inhibitor -18.7%.
For Cc1ccc(S(=O)(=O)NCC(C)n2nc(C)cc2C)cc1 (configuration not stated) the results were VDR inhibitor -8.9%, TrxR1 substrate -1.1%, GCN5L2 inh -3.6% and rTrxR1 inhibitor 0.8%.
CCOC(=O)/C=C/C(=O)OCC(=O)Nc1cccc(Cl)c1Cl was read as VDR inhibitor inconclusive, TrxR1 substrate 1.1%, GCN5L2 inh -14.1% and rTrxR1 inhibitor 14.1µM*.
`CCNc1ccc(C(=O)O)cc1N` gave VDR inhibitor 79.4µM*, TrxR1 substrate 34.0%, GCN5L2 inh -2.4% and rTrxR1 inhibitor -19.1%.
C=CCN(CC=C)C(=S)NC(=O)/C=C/c1ccccc1 was read as VDR inhibitor 20µM*, TrxR1 substrate -10.4%, GCN5L2 inh 1.3% and rTrxR1 inhibitor -32.5%.
Screening COc1cc(OC)c(/C=C/c2cc(/C=C/c3c(OC)cc(OC)cc3OC)[n+](C)c3ccccc23)c(OC)c1 returned TrxR1 substrate 4.3% and rTrxR1 inhibitor -0.9%.
For CN(C)S(=O)(=O)c1cccc(NC(=S)Nc2cc(Cl)cc(Cl)c2)c1 the results were VDR inhibitor -10.4%, TrxR1 substrate -7.8%, GCN5L2 inh -0.9% and rTrxR1 inhibitor 20µM*.
C(=C\c1nc2ccccc2s1)/c1ccc2c(c1)OCO2 was read as TrxR1 substrate 25.8% and rTrxR1 inhibitor -9.1%.
For Cc1ccc(/C(C#N)=C\c2ccc(N3CCOCC3)o2)cc1 the results were VDR inhibitor inconclusive, TrxR1 substrate -1.6%, GCN5L2 inh -6.3% and rTrxR1 inhibitor 2.24µM*.
For N#Cc1c(C(F)(F)F)cc(-c2cccs2)nc1SCc1ccc(Cl)nc1 the results were VDR inhibitor -1.6%, TrxR1 substrate 148.8%, GCN5L2 inh -4.7% and rTrxR1 inhibitor 50.1µM*.
For CN1CCc2c(sc3c2C(=O)NC(c2ccccc2)N3)C1 (configuration not stated) the results were VDR inhibitor 70.8µM*, TrxR1 substrate 72.9%, GCN5L2 inh -8.7% and rTrxR1 inhibitor 19.4%[57.1 µM].
`CN(N=O)C(=O)N[C@H]1[C@@H](O)[C@H](O)[C@H](CO)O[C@@H]1O` gave VDR inhibitor 2.9% and GCN5L2 inh 7.7%[21.4 µM].
CCOC(=O)c1cc(=O)n2nc(-c3ccccc3F)nc2s1 was read as VDR inhibitor -7.0%, TrxR1 substrate 0.5%[57.1 µM], GCN5L2 inh -1.3% and rTrxR1 inhibitor 11.2µM*.
